Compound activity (PubChem BioAssay)
GLP1R inv ag – GLP-1 receptor (human) inverse agonism; P43220; HEK293 GLP-1R CRE-luciferase, luminescence, 24 h; GLP-1R form is constitutively active; Potency, µM (series often up to 38.3 µM), for inactives: at the top dose activity change, negative = inhibition, hits mostly inhibitors; actives 1.6% (n = 410,000); note: % is set by controls: 0 for no effect and ±100 for the full control effect; nearly all actives have a fitted effect of over 55% in size
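Inverse agonism was detected as reduced cAMP-driven luciferase luminescence after 24 h compound treatment. The cells were HEK293 clones expressing constitutively active human GLP-1R with the reporter. Reporter-only and GPR119 cell lines served as counterscreen controls.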
HEK293 tox – cytotoxicity counter-screen for GLP-1 receptor inverse agonists. actives 0.13% (n = 410,000). Potency, µM (titrated, usually from 38.3 µM), inactives show at the highest dose activity change, negative = inhibition, actives largely listed as inhibitors. HEK293 cAMP-luciferase reporter cells, luminescence, 24 h;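 note: loss of luciferase light is scored as toxicity; % is set by controls: 0 for no effect and ±100 for the full control effect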
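Cells in DMEM/10% Nu serum/1% pen-strep, 1536-well format. Pre-incubated 12 h, dosed with 23 nL compound, incubated a further 24 h. Luciferase detection, 12 min at room temp, luminescence.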
GLP-1R agonist – GLP-1 receptor (human) agonism | HEK293 GLP-1R CRE-luciferase, luminescence, 4-6 h; cells express a hypersensitive GLP-1R form | Potency, µM (series often up to 45.6 µM), for the others: at the highest dose activation, most hits filed as activators | actives 0.007% (n = 380,000); note: % of control where 0% means no effect
PTHR1 agonist – agonists of human PTHR1 parathyroid hormone receptor | Q03431 | HEK293 GP2 PTHR1 cells, GloSensor cAMP luminescence, 1 h | Potency, µM (highest dose often 115 µM), for the others: at the highest dose activation, most hits filed as activators | actives 0.075% (n = 410,000); note: nearly all actives have a fitted effect of over 55% in size
Target sequence (Q03431 whole entry, looked up): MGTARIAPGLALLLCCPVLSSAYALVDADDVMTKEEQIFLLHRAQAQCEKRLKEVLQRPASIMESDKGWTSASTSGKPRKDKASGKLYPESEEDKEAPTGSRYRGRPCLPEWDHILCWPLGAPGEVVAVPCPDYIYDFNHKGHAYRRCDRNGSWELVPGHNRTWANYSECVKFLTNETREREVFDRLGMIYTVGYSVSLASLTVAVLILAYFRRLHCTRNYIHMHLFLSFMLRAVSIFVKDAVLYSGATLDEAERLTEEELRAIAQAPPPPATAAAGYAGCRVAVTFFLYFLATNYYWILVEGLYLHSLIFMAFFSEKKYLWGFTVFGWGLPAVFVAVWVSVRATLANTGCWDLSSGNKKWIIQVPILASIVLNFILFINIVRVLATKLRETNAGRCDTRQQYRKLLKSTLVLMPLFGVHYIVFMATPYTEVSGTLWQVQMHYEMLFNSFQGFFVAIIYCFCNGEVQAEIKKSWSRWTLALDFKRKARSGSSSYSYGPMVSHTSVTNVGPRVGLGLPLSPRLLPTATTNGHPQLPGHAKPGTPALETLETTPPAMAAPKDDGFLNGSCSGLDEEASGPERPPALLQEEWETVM
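HEK-293-derived GP2 cells expressing PTHR1 and a GloSensor cAMP reporter, 3,000/well, plated overnight, given luciferin plus IBMX (each 0.5 mM as added) for 1 h at 37 °C, then compound for 1 h at 37 °C. Luminescence was read after 15 min at room temperature.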
* marks the source's active call; other numbers are inactive results; [ ] = remark or other dose. Hits are enriched below; roughly 1.7% of the tested compounds scored in any of these assays. Calls come from the whole dose curve; as a rule, active = well fitted curve in the direction sought with a large enough effect; inconclusive = small, poorly fitted or top-dose-only effect, or another doubt; inactive = no such curve, though single readings can be large; an effect the other way counts as inactive or inconclusive. Potency is the fitted concentration of half-maximal effect.

What do the screens show for `O=C(c1cccc(NS(=O)(=O)c2ccc(F)c(F)c2)c1)N1CCN(C(c2ccccc2)c2ccccc2)CC1`?
GLP1R inv ag: 4µM*; HEK293 tox: 8%; GLP-1R agonist: -7%; PTHR1 agonist: -32%

Results for N#CCSc1nc2c(c(=O)n1Cc1ccco1)C1(CCCC1)Cc1ccccc1-2 ?
GLP1R inv ag: 5.6µM*; HEK293 tox: -12%; GLP-1R agonist: 7%; PTHR1 agonist: -55%[57.5 µM]

What do the screens show for `CC1=Nc2cc(C(=O)NCCCN3CCOCC3)ccc2Sc2c(C)ccc(C)c21`?
GLP1R inv ag: 8.9µM*; HEK293 tox: -18%; GLP-1R agonist: 10%; PTHR1 agonist: inactive

What do the screens show for `Cn1nnnc1SCCNCc1ccccc1OCc1ccccc1Cl`?
GLP1R inv ag: inconclusive; HEK293 tox: inconclusive; GLP-1R agonist: 17%; PTHR1 agonist: -20%

How did COc1ccc(-c2csc3ncnc(NCCCO)c23)cc1 do in these assays?
GLP1R inv ag: -40%; HEK293 tox: -6%; GLP-1R agonist: -1%; PTHR1 agonist: -18%

What do the screens show for `CCc1noc(C)c1C(=O)NNC(=O)COc1ccc(C)cc1`?
GLP1R inv ag: 1%; HEK293 tox: -4%; GLP-1R agonist: 0%; PTHR1 agonist: inactive

Results for Cc1cc(C(=O)CSc2nc(N)cc(N)n2)c(C)n1CCc1ccc(F)cc1 ?
GLP1R inv ag: 5.6µM*; HEK293 tox: -25%; GLP-1R agonist: 2%; PTHR1 agonist: -26%[57.5 µM]

How did CCn1ccnc1CN(C)Cc1cn(-c2cccc(C)c2)nc1-c1cccc(F)c1 do in these assays?
GLP1R inv ag: 13µM*; HEK293 tox: inconclusive; GLP-1R agonist: -3%; PTHR1 agonist: inconclusive

Results for CNC(=O)c1ccc2c(c1)N=C(C)c1cc(C)ccc1S2 ?
GLP1R inv ag: inconclusive; HEK293 tox: -25%; GLP-1R agonist: 1%; PTHR1 agonist: -11%

What do the screens show for `CC(C)(CO)NCc1c(OCc2ccc(Cl)cc2)ccc2ccccc12`?
GLP1R inv ag: 5.6µM*; HEK293 tox: inconclusive; GLP-1R agonist: 0%; PTHR1 agonist: -9%

Results for CC(Oc1ccc(Cl)cc1Cl)C(=O)NC(=S)N1CCc2ccccc21 (configuration not stated) ?
GLP1R inv ag: 10µM*; HEK293 tox: inconclusive; GLP-1R agonist: -12%; PTHR1 agonist: -1%

How did COc1ccc(NC(=S)NC(NC(=O)c2cccc(C)c2)C(Cl)(Cl)Cl)c([N+](=O)[O-])c1 (configuration not stated) do in these assays?
GLP1R inv ag: 8.9µM*; HEK293 tox: inconclusive; GLP-1R agonist: -8%; PTHR1 agonist: -15%[57.5 µM]

What do the screens show for `C=CCc1ccc(O)c(-c2cc(CC=C)ccc2O)c1`?
GLP1R inv ag: 11µM*; HEK293 tox: -3%; GLP-1R agonist: 2%; PTHR1 agonist: -58%

How did CCN(CC)c1nc2ccccc2n(Cc2cccc(OC)c2)c1=O do in these assays?
GLP1R inv ag: 3.5µM*; HEK293 tox: 7%; GLP-1R agonist: 18%; PTHR1 agonist: -16%

How did Cc1ccc(/C(N)=N/OC(=O)CCCc2ccccc2)cc1 do in these assays?
GLP1R inv ag: 0%; HEK293 tox: 4%; GLP-1R agonist: 2%; PTHR1 agonist: inactive

What do the screens show for `Cc1nc(C(N)=O)c(N)n1CCc1ccccc1`?
GLP1R inv ag: 3%; HEK293 tox: -10%; GLP-1R agonist: 3%; PTHR1 agonist: -24%

Results for Cc1ccc(OCc2nnc(SCC(=O)C(C)(C)C)n2Cc2ccco2)cc1 ?
GLP1R inv ag: 2µM*; HEK293 tox: 14%; GLP-1R agonist: 13%; PTHR1 agonist: -11%

Results for CC(C)CN(CC(C)C)C(=O)c1cccc(S(=O)(=O)N2CCc3ccccc32)c1 ?
GLP1R inv ag: inconclusive; HEK293 tox: inconclusive; GLP-1R agonist: 6%; PTHR1 agonist: -7%

How did Cc1noc(C)c1S(=O)(=O)N(C)C[C@H]1OCCCC[C@H](C)Oc2ccc(NC(=O)CCCN(C)C)cc2C(=O)N([C@H](C)CO)C[C@@H]1C do in these assays?
GLP1R inv ag: 9%; HEK293 tox: 6%; GLP-1R agonist: 5%; PTHR1 agonist: -13%

What do the screens show for `Cc1cc2oc(=O)cc(CN3CCOCC3)c2c(C)c1Cl`?
GLP1R inv ag: -2%; HEK293 tox: -1%; GLP-1R agonist: 7%; PTHR1 agonist: -10%

How did CCCC1(c2ccccc2)NC(=O)N(CC(=O)NCc2ccc(OC)cc2)C1=O (configuration not stated) do in these assays?
GLP1R inv ag: -19%; HEK293 tox: -11%; GLP-1R agonist: 2%; PTHR1 agonist: inactive

Results for CCCC(=Nc1ccc(N)cc1)C1=C(O)C(C(=O)OC)C(C)(C)CC1=O (configuration not stated) ?
GLP1R inv ag: 10%; HEK293 tox: -7%; GLP-1R agonist: -9%; PTHR1 agonist: -3%[57.5 µM]

How did COc1ccc(C)cc1N(CC(=O)N/N=C/c1ccc2c(c1)OCO2)S(C)(=O)=O do in these assays?
GLP1R inv ag: 47%; HEK293 tox: -2%; GLP-1R agonist: 0%; PTHR1 agonist: -12%

How did CCOC(=O)N1CCN(C(=O)c2oc3ccc(S(=O)(=O)N4CCCCC4)cc3c2C)CC1 do in these assays?
GLP1R inv ag: 7%; HEK293 tox: -20%; GLP-1R agonist: 6%; PTHR1 agonist: -5%[57.5 µM]

How did CCOc1cc(N2CCOCC2)c(OCC)cc1NC(=O)CN1CCc2ccccc2C1 do in these assays?
GLP1R inv ag: 4.5µM*; HEK293 tox: -16%; GLP-1R agonist: 12%; PTHR1 agonist: -2%[57.5 µM]

How did CCN(c1ccccc1)S(=O)(=O)c1cc(C(=O)Nc2ccc(Br)cc2)ccc1F do in these assays?
GLP1R inv ag: 2.5µM*; HEK293 tox: -5%; GLP-1R agonist: -5%; PTHR1 agonist: -96%

What do the screens show for `CC(C)c1ccccc1-n1c(SCC(=O)N2CCc3ccccc3C2)nc2ccccc2c1=O`?
GLP1R inv ag: 10µM*; HEK293 tox: 6%; GLP-1R agonist: 14%; PTHR1 agonist: -19%

What do the screens show for `Cc1ccc(-n2cccn2)c(CN2CCCC(C(=O)c3sccc3C)C2)c1` (configuration not stated)?
GLP1R inv ag: inconclusive; HEK293 tox: 11µM*; GLP-1R agonist: 4%; PTHR1 agonist: inactive

What do the screens show for `CC1CCN(CCCNC(=O)c2nn(C)c3c2CS(=O)(=O)c2ccccc2-3)CC1`?
GLP1R inv ag: -4%; HEK293 tox: -15%; GLP-1R agonist: 4%; PTHR1 agonist: inactive

How did Cc1ccc(NC(NC(=O)c2cccs2)C(Cl)(Cl)Cl)cc1C (configuration not stated) do in these assays?
GLP1R inv ag: 13µM*; HEK293 tox: -25%; GLP-1R agonist: -5%; PTHR1 agonist: -8%[57.5 µM]

Results for CN1CCN(C(=O)CN2C(=O)NC(C)(c3ccc4ccccc4c3)C2=O)CC1 (configuration not stated) ?
GLP1R inv ag: -9%; HEK293 tox: -14%; GLP-1R agonist: 2%; PTHR1 agonist: inactive

Results for CN1CCN(CCc2nc3cc(NC(=O)COc4ccc(Cl)cc4)ccc3n2C)CC1 ?
GLP1R inv ag: 10µM*; HEK293 tox: -25%; GLP-1R agonist: 4%; PTHR1 agonist: inactive
